According to PubChem BioAssay (EPA / NIEHS):
Records with an inconclusive call do not appear. Active and inactive are the calls of the source. The calls were made as follows: active = hit-call score of the fitted dose curve at least 0.9, where 1 is the maximum; inconclusive = response in the unintended direction; inactive = score below 0.9.

Target: Luciferin 4-monooxygenase (Photinus pyralis) (UniProt P08659)
Sequence (P08659 whole entry, looked up): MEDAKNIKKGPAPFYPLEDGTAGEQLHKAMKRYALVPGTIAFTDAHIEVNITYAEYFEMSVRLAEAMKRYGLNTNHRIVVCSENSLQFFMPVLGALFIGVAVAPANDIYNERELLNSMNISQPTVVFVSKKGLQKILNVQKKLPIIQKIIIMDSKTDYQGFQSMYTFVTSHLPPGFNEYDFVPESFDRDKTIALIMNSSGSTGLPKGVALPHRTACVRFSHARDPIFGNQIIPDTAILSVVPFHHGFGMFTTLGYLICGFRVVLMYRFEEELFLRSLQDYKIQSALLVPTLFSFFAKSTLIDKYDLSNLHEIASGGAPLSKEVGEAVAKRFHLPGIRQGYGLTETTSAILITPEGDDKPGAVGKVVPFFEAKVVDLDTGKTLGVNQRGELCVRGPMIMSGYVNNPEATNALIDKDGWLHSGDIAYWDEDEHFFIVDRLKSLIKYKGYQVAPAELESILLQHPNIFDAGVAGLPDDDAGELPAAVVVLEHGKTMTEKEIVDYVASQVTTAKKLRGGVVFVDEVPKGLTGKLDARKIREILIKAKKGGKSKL
Test: CCTE_Simmons_QuantiLum_inhib_2: CCTE's Firefly Luciferase Inhibition Assay, Simmons Lab (AID 2283767);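 as to AC50: potency for inhibitors that lower luciferase luminescence relative to DMSO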
Summary of the method: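 Eight-point titrations of each chemical, 5 nM–87.5 uM final in 0.5% DMSO, were run in three biological replicates against recombinant luciferase for 30 min at 37C. Bioluminescence signal loss, read on reagent injection, gave the inhibition endpoint.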
In the case of `Cc1oc(-c2ccccc2)nc1CCOc1ccc(C[C@H](Nc2ccccc2C(=O)c2ccccc2)C(=O)O)cc1`, the outcome is reported as “inactive”.
For `CCCCCCCCCCCCCC[N+](C)(C)C`, the outcome was “inactive”.
With `CC[C@H](c1ccc(O)cc1)[C@@H](CC)c1ccc(O)cc1` the outcome was “inactive”.
For `CCC(=C(c1ccc(O)cc1)c1ccc(OCCN(C)C)cc1)c1ccccc1`, the outcome was “inactive”.
In the case of `NC(=O)N(O)[C@@H]1C=C[C@H](Oc2cccc(Oc3ccc(F)cc3)c2)C1`, the AC50 is reported as 16.7 µM (active).
In the case of `Oc1cccc(O)c1`, the AC50 is reported as 16.1 µM (active).
For `CCCCCCCCCCCCN1CCCC1=O`, the AC50 was 31.1 µM (active).
In the case of `Oc1cc2ccccc2c2ccccc12`, the AC50 is reported as 30.1 µM (active).
In the case of `Cc1cc(C)c(O)c(C)c1`, the outcome is reported as “inactive”.

Test system: not listed separately
Test: ACEA_AR_agonist_AUC_viability: ACEA Biosciences xCELLigence Real-Time Cell Analysis on Androgen Receptor Agonism for Viability (AID 2283775);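 as to AC50: viability read 80 hours after compound addition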
Summary of the method: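 Viability endpoint from xCELLigence impedance in 22Rv1 prostate cells at 80 h. Eight-point series, 100 uM maximum final.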
With `CCCOC(=O)c1ccc(O)cc1` the outcome was “inactive”.
With `Cc1ccc(S(=O)(=O)O)c(C)c1` the outcome was “inactive”.
In the case of `Cc1oc(-c2ccccc2)nc1CCOc1ccc(C[C@H](Nc2ccccc2C(=O)c2ccccc2)C(=O)O)cc1`, the AC50 is reported as 14 µM (active).
With `O=C(/C=C/c1ccc(O)cc1)CC(=O)/C=C/c1ccc(O)cc1` the AC50 was 62.8 µM (active).
With `CCCCCCCCCCCCCC[N+](C)(C)C` the AC50 was 4.73 µM (active).
In the case of `COCC(C)O` (stereo not given), the outcome is reported as “inactive”.
With `CCC(C)(C)C1CCC(O)CC1` (stereo not given) the outcome was “inactive”.
In the case of `CC[C@H](c1ccc(O)cc1)[C@@H](CC)c1ccc(O)cc1`, the AC50 is reported as 10.7 µM (active).
With `CCC(=C(c1ccc(O)cc1)c1ccc(OCCN(C)C)cc1)c1ccccc1` the AC50 was 6.23 µM (active).
With `CCCCCCCCC(=O)O` the outcome was “inactive”.
For `CC(=O)NC1(c2cccc(F)c2)CCN(CC[C@@]2(c3ccc(Cl)c(Cl)c3)CN(c3ccccc3)C(=O)CO2)CC1`, the AC50 was 41.5 µM (active).
